Consider 26 molecules from PubChem BioAssay (Tox21).

A short description of experiment [1]: qHTS assay to identify small molecule antagonists of the glucocorticoid receptor (GR) signaling pathway - cell viability counter screen (AID 720693). Also: nearly all actives have a fitted effect of over 55% in size. Also: potency is read from the fitted curve at half-maximal effect.
A short description of experiment [2]: qHTS assay for identifying genotoxic compounds that show differential cytotoxicity against isogenic chicken DT40 cell lines with known DNA damage response pathways - wild type cell line (AID 743012). Also: nearly all actives have a fitted effect of over 60% in size. Also: potency is read from the fitted curve at half-maximal effect. The essentials:
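Endpoint: CellTiter-Glo luminescence, 30 min RT. Cells: wild type DT40, 300/well. Exposure: compounds in DMSO, 40 h, 37 C/5% CO2, after ~0.5 h pre-incubation.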
A general note: In qHTS, concentration-response curves come from the screen itself.

A short description of experiment [3]: qHTS assay for identifying genotoxic compounds that show differential cytotoxicity against isogenic chicken DT40 cell lines with known DNA damage response pathways - Rev3 mutant cell line (AID 743014). Also: nearly all actives have a fitted effect of over 55% in size. Also: potency is read from the fitted curve at half-maximal effect.
A short description of experiment [4]: qHTS assay for identifying genotoxic compounds that show differential cytotoxicity against isogenic chicken DT40 cell lines with known DNA damage response pathways - Rad54/Ku70 mutant cell line (AID 743015). Also: nearly all actives have a fitted effect of over 60% in size. Also: potency is read from the fitted curve at half-maximal effect.
A short description of experiment [5]: qHTS assay to identify small molecule antagonists of the androgen receptor (AR) signaling pathway - cell viability counter screen (AID 743033; also: nearly all actives have a fitted effect of over 45% in size; also: potency is read from the fitted curve at half-maximal effect).
The nature of experiment [6]: qHTS assay to identify small molecule antagonists of the androgen receptor (AR) signaling pathway using the MDA cell line - cell viability counter screen (AID 743041; also: nearly all actives have a fitted effect of over 45% in size; also: potency is read from the fitted curve at half-maximal effect). The essentials:
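qHTS viability read-out; MDA-kb2 AR-luc; R1881-stimulated; 16 h exposure at 37C, 0% CO2; CellTiter-Fluor, 30 min; fluorescence intensity.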

Experiment [7] has as its target Androgen receptor (Homo sapiens) (UniProt P10275). The experiment can be described thus: qHTS assay to identify small molecule antagonists of the androgen receptor (AR) signaling pathway (AID 743035; active = well fitted inhibition curve with a large enough effect in the signal ratio in the repeat runs, not every such curve was filed as active; the % refers to the signal ratio). The essentials: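 R1881 agonist challenge of a HEK293 UAS-beta-lactamase AR reporter line in the presence of compound (16 h, 37C); signal taken as FRET fluorescence after 2 h with LiveBLAzer B/G substrate at room temperature.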

For experiment [8] the target is unchanged. The experiment can be described thus: qHTS assay to identify small molecule agonists of the androgen receptor (AR) signaling pathway (AID 743036; active = well fitted activation curve with a large enough effect in the signal ratio in the repeat runs, with a control signal flat, not every such curve was filed as active; the % refers to the signal ratio). The gist of the method: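 Beta-lactamase under UAS control, stably integrated in HEK293 GripTite cells, reports receptor activation. After 16 h compound treatment, cells received FRET substrate for 2 h at room temperature before fluorescence reading.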

Experiment [9] has the same target. The experiment can be described thus: qHTS assay to identify small molecule agonists of the androgen receptor (AR) signaling pathway using the MDA cell line (AID 743040; also: nearly all actives have a fitted effect of over 20% in size). The settings on record: MDA-kb2 AR-luc cells, MMTV luciferase, 16 h; activity change: at 70.3 µM (top of the series), hits give high values. The essentials: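 Agonist activity is measured as luciferase luminescence in human MDA-kb2 cells whose MMTV reporter responds to both AR and GR. Compounds in DMSO incubate 16 h at 37C, 0% CO2, and ONE-Glo is read after 30 min.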

Experiment [10] has the same target. Briefly: qHTS assay to identify small molecule antagonists of the androgen receptor (AR) signaling pathway using the MDA cell line (AID 743042; also: nearly all actives have a fitted effect of over 55% in size). The essentials: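 MDA-kb2 cells (human breast carcinoma, stably carrying an MMTV-luciferase reporter responsive to AR and GR) were plated at 3,000 cells/well and preincubated 5 hr at 37C, then given compound plus R1881 agonist for 16 h. ONE-Glo luminescence was read.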

“And” between values parts separate entries of the source, which are not always exact repeats. Identical values can stand only once. Results filed as inconclusive are left out. The source made the active and inactive calls. Unless noted, calls follow the shape of the dose curve; as a rule, active = well fitted curve in the direction sought with a large enough effect in the repeat runs; inconclusive = weak or mixed curves; inactive = no such curve, though single readings can be large; an effect the other way counts as inactive or inconclusive.

Chain of Androgen receptor (Homo sapiens) (P10275 whole entry, looked up): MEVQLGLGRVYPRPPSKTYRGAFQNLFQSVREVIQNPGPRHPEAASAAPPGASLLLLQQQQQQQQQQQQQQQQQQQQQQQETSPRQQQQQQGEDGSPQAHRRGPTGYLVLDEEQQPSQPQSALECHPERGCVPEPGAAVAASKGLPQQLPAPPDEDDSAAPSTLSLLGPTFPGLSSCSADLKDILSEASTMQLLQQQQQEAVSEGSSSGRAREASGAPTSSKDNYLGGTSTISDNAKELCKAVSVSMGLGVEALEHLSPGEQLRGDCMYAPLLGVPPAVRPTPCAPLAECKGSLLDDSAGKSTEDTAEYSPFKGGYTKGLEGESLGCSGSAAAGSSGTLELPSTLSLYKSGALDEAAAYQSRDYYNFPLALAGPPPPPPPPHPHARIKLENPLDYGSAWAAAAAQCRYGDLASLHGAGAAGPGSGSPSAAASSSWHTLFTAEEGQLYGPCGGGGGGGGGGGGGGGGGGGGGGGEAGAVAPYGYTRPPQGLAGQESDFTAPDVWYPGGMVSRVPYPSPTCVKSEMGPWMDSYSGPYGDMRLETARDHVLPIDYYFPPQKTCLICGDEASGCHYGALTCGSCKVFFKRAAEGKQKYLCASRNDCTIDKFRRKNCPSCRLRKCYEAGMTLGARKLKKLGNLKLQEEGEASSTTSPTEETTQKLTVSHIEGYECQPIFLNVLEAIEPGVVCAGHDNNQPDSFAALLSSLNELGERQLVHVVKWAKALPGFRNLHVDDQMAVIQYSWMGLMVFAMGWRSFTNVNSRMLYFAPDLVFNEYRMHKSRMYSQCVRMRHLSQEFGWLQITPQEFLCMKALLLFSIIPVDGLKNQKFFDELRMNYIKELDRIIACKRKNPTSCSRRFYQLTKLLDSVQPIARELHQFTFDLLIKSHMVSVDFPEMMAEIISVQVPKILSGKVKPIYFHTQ

`CC(C)(C)c1ccc(CCOc2ncnc3ccccc23)cc1`: the Potency entry in experiment [1], in experiment [2], in experiment [3], in experiment [4], in experiment [5] and in experiment [6] was “inactive” throughout.
For `CC(Cl)C(=O)O` (stereo not given), the Potency result in experiment [1], in [2], in [3], in experiment [4], in experiment [5] and in experiment [7] was “inactive” each time. The Potency result in experiment [8], in experiment [9], in experiment [6] and in experiment [10] was “inactive” in each case.
For `Cc1ncc(C[n+]2csc(CCO)c2C)c(N)n1`, the Potency entry in experiment [1], in experiment [2], in [3], in [4], in experiment [5] and in experiment [6] was “inactive” in each case.
Consider `C[C@@H]1C[C@@H]([C@H](O)CC2CC(=O)NC(=O)C2)C(=O)[C@@H](C)C1`, for which the Potency result in experiment [1] and in experiment [6] was “inactive” throughout. Besides, the Potency in experiment [2] is 59.6 nM (active) and 108 nM (active); in experiment [3], 119 nM (active) and 60.8 nM (active); in experiment [4], 133 nM (active) and 121 nM (active); in experiment [5] it was 379 nM (active) and 97.2 nM (active).
In the case of `CN(C)c1ccc(N=O)cc1`, the Potency is 39 µM (active) and 43.6 µM (active) in experiment [1]; 1.73 µM (active) and 1.93 µM (active) in experiment [2]; 546 nM (active) and 1.93 µM (active) in experiment [3]; 1.37 µM (active) and 1.72 µM (active) in experiment [4]; 12.3 µM (active) and 43.6 µM (active) in [5]; 54.6 µM (active) and 27.3 µM (active) in experiment [6].
In the case of `CCC(C)(C)c1ccc(O)c(C(C)(C)CC)c1`, the Potency was 19.3 µM (active) and 19.5 µM (active) in [1]; 24.3 µM (active) in experiment [2]; 27.3 µM (active) in experiment [3]; 53.9 µM (active) and 24.3 µM (active) in [4]; 54.4 µM (active) in experiment [5].
Turning to `C=CCOCC1CO1` (stereo not given), the Potency entry in [1], in [2], in [3], in [4], in experiment [5] and in experiment [6] was “inactive” throughout.
As for `Cc1nnc(-c2ccccc2)c(=O)n1N`, the Potency result in [1], in [2], in experiment [3], in [4], in experiment [5] and in [6] was “inactive” in each case.
As to `O=C(NCNC(=O)NC1C(=O)NC(=O)N1CO)NC1C(=O)NC(=O)N1CO` (stereo not given), the Potency entry in experiment [1], in experiment [2], in [3], in [4], in experiment [5] and in [7] was “inactive” in each case. Also, the Potency result in experiment [8], in [9], in [6] and in experiment [10] was “inactive” in each case.
Regarding `FC(Cl)(Cl)C(F)(Cl)Cl`, the Potency result in [1], in experiment [2], in [3], in [4], in experiment [5] and in experiment [6] was “inactive” throughout.
Take `CCOP(=O)(O)C(N)=O`: the Potency result in [1], in [2], in experiment [3], in experiment [4], in [5] and in experiment [6] was “inactive” in each case.
As to `Nc1c(Br)cc(Br)c2c1C(=O)c1ccccc1C2=O`, the Potency result in experiment [1], in [2], in experiment [3], in [4], in experiment [5] and in [8] was “inactive” throughout. In addition, the Potency result in experiment [9], in experiment [6] and in experiment [10] was “inactive” in each case.
On to `CC(Oc1cc(Cl)c(Cl)cc1Cl)C(=O)O` (stereo not given), for which the Potency result in [1], in [2], in experiment [3], in experiment [4], in experiment [5] and in experiment [6] was “inactive” each time.
Turning to `C[N+]1(CCC(C(N)=O)(c2ccccc2)c2ccccc2)CCCCC1`, the Potency entry in experiment [1], in experiment [2], in experiment [3], in experiment [4], in experiment [5] and in experiment [6] was “inactive” throughout.
On to `C[C@H]1O[C@H](OC2[C@@H](O)[C@@H](O)C(O)[C@H](O)[C@H]2O)[C@@H](N)C[C@@H]1N=C(N)C(=O)O` (stereo not given in full), for which the Potency result in experiment [1], in [2], in experiment [3], in experiment [4], in [5] and in [6] was “inactive” throughout.
As for `CCCC(C)(COC(N)=O)COC(=O)NC(C)C` (stereo not given), the Potency result in experiment [1], in experiment [2], in experiment [3], in experiment [4], in [5] and in [6] was “inactive” throughout.
For the molecule `CCCCCl`, the Potency result in [1], in experiment [2], in experiment [3], in experiment [4], in [5] and in experiment [6] was “inactive” in each case.
For `CC(C)(C)NCC(O)c1ccccc1Cl` (stereo not given), the Potency entry in experiment [1], in experiment [2], in experiment [3], in experiment [4], in experiment [5] and in experiment [6] was “inactive” each time.
As to `COCc1cnc(C2=NC(C)(C(C)C)C(=O)N2)c(C(=O)O)c1` (stereo not given), the Potency entry in experiment [1], in experiment [2], in [3], in experiment [4], in [5] and in experiment [7] was “inactive” each time. Besides, the Potency result in experiment [8], in experiment [9], in [6] and in experiment [10] was “inactive” throughout.
`O=C1NC(=O)C(=O)C(=O)N1`: the Potency entry in experiment [1], in experiment [2], in experiment [3], in [4], in experiment [5] and in experiment [6] was “inactive” throughout.
Take `N#CC(C#N)=Cc1ccc(O)c(O)c1`: the Potency entry in experiment [1], in [5], in experiment [9] and in experiment [10] was “inactive” in each case. Moreover, the Potency is 13.3 µM (active) in experiment [2], 26.6 µM (active) in experiment [3] and 26.6 µM (active) in experiment [4].
As for `Clc1ccc(Cl)c(Cl)c1`, the Potency result in experiment [1], in experiment [2], in [3], in experiment [4], in experiment [5] and in experiment [6] was “inactive” in each case.
Regarding `FC(F)OC(F)(F)C(F)Cl` (stereo not given), the Potency result in [1], in [2], in experiment [3], in experiment [4], in experiment [5] and in [7] was “inactive” in each case. The Potency result in [8], in experiment [9], in experiment [6] and in [10] was “inactive” throughout.
On to `O=C=NC1CCCCC1`, for which the Potency result in experiment [1], in experiment [2], in experiment [3], in experiment [4], in experiment [5] and in experiment [6] was “inactive” each time.
For `CC(Oc1cccc(Cl)c1)C(=O)O` (stereo not given), the Potency result in experiment [1], in experiment [2], in experiment [3], in experiment [4], in experiment [5] and in [6] was “inactive” throughout.
Consider `O=C1CC[C@@]2(O)[C@H]3Cc4ccc(O)c5c4[C@@]2(CCN3CC2CC2)[C@H]1O5`, for which the Potency result in [1], in experiment [2], in [3], in experiment [4], in experiment [5] and in experiment [6] was “inactive” in each case.
